The values below come from the OligoGym collection.
Also: reference of the scale not given here.

The first assay concerns the target ZSWIM5. The experiment in a line: pooled miR-30 sensor sort-seq; sequence = guide strand. The conditions noted are these: shRNA.
In the case of TTGCACTAGCTCATCGTCCAGC, the sensor-assay potency score (higher = more potent) was -0.629.

Regarding TAGCAATCTTGAATGCATCTTG, the sensor-assay potency score (higher = more potent) was 0.435. On the same count and under the same terms, the same measure for TTGTCTGTCATGTTTGTTCCTT: -0.0787; for TTAAAGAGTAGTCTTTCACTTT: -0.123; for TAGTCTTTCACTTTCCCGCTGG: 0.269. Take TAGAATATGTCCTTGTTCCCAC: the sensor-assay potency score (higher = more potent) is -0.0166. Same read-out and setting: the same measure for TTGAGGTTGTCGATGAACTGGG: -0.0434; for TTTGTCAGTGGACATGAGCTTT: -0.796.

On to TAGCTCATCGTCCAGCTGCAGC, for which the sensor-assay potency score (higher = more potent) was -1.21.

On to TAGTGAATACTGTTCGTCTTGG, for which the sensor-assay potency score (higher = more potent) was -0.686. Same read-out and setting: with TTCTGTAGCACAGGTCACCAAC the figure was -1.2; with TTGAGTTGAGTTGCTTTCCAGA, -0.443.

A further assay has as its target ZZEF1. The assay is described as above. As to conditions: shRNA.
Consider TTTAACAGGTCACAGTAGCGAG, for which the sensor-assay potency score (higher = more potent) was -1.06.

As to TTAACCTCCTTACTATTCCGGT, the sensor-assay potency score (higher = more potent) was -0.49. Still for that read-out and setting: with TTTCTTTTGAACTTATGCCCGT the figure was -0.351.

With TTAATCTGGACATAGAGCTGAC, the sensor-assay potency score (higher = more potent) was -0.316. Still for that read-out and setting: the same measure for TTGAGAAATCTGTAGATCCTGG: 0.26. The same measure, in the same setting: the same measure for TTCAGCTGCAGGTAGCACCAGG: -0.559; for TTCTTGTTTTAGTATCTCCATG: -1.42; for TTAGTGTTTTATACAATCCTTT: -0.602. Sequence TAGCACTTTGCTACTGACTTGA came in with a sensor-assay potency score (higher = more potent) of 0.394.

As to TTGAGGAGCAGGTTCTGTCTGA, the sensor-assay potency score (higher = more potent) was -0.0904. Still for that read-out and setting: with TTATAGGCAAACACCAACCCAC the figure was -0.586.
